ELG1 genotox = genotoxicity induction in ELG1-luciferase HEK293T cells. HEK293T ELG1-luciferase reporter, luminescence, 16 h. Potency, µM (top dose mostly 46 µM), inactives show at the highest dose activity change, positive = activation, hits mostly activators. 1.3% of 330,000 active; also: % of control where 0% means no effect; nearly all actives have a fitted effect of over 60% in size
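Quantitative HTS format in 1536-well plates. HEK293T ELG1-luciferase reporter cells receive test compound and are incubated 16 hr at 37 °C, 5% CO2; ONE-Glo added, 30 min room temperature, then luminescence read.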
KinaseGlo FLuc = blocks Kinase-Glo luciferase, a counter-screen artifact. Q27757. Kinase-Glo luciferase, ATP luminescence, 8 min. Potency, µM (titrated, usually from 38.3 µM), inactives show top-dose activity change, negative = inhibition, actives largely listed as inhibitors. 0.28% of 200,000 active; also: % is scaled to controls: 0 for no effect and ±100 for the full control effect; nearly all actives have a fitted effect of over 60% in size
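Light output from Kinase-Glo luciferase with luciferin and 10 uM ATP in 50 mM imidazole pH 7.2, KCl, MgCl2, Tween 20, BSA; compound pin-delivered, 8-min ambient incubation, then luminescence read.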
NPC1 promoter act = NPC1 promoter activation; Huh7 NPC1 promoter luciferase reporter, 24 h; Potency, µM (titrated, usually from 9.22 µM), inactives show top-dose activation, usual class: activators; 2.4% of 320,000 active; AID 485313; also: % of control where 0% means no effect; nearly all actives have a fitted effect of over 60% in size
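Luciferase expression driven by the NPC1 promoter was measured in stably transfected Huh7 cells after a 24 h compound incubation, using a luciferase reagent and a luminescence read.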
Rab9 promoter act = activators of Rab9 promoter; 2.8% of 320,000 active; Potency, µM (series often up to 9.22 µM), for inactives: top-dose activation, negative = inhibition, actives largely listed as activators; Huh7 Rab9 promoter-luciferase reporter, luminescence, 24 h; AID 485297; also: % of control where 0% means no effect; nearly all actives have a fitted effect of over 60% in size
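Huh7 cells stably carrying a Rab9 promoter-luciferase reporter, 1500 cells per well in OP-MEM I with 10% FBS, treated with compound 24 hours at 37C. Luciferase activity read by luminescence after 10 minutes with Amplite reagent.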
SMN2 splice enh = increases expression of the SMN2 splice variant; HEK293 SMN2-luciferase splicing reporter, luminescence, 30-36 h; Potency, µM (doses to about 46.1 µM), inactives show at the highest dose activity change, positive = activation, usual class: activators; 2.8% of 210,000 active; AID 1458; also: % of control where 0% means no effect; nearly all actives have a fitted effect of over 55% in size
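HEK293 cells carry an SMN2 […]–luciferase reporter in which exon 7 inclusion puts luciferase in frame. Cells were plated 10-12 h before compound addition, then incubated 30-36 h at 37C. ONE-Glo luminescence was read; sodium butyrate at 4.5 mM final served as control.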
FLuc counter = firefly luciferase modulation, counter-screen for miR-21 project. P08659. purified FLuc, Km substrates, luminescence inhibition. Potency, µM (titrated, usually from 57.5 µM), inactives show at the top dose activity change, negative = inhibition, usual class: inhibitors. 6.9% of 360,000 active. AID 588342;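 also: plate controls were vehicle for no effect and reference inhibitor for full effect; nearly all actives have a fitted effect of over 55% in size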
Target sequence (P08659 whole entry, looked up): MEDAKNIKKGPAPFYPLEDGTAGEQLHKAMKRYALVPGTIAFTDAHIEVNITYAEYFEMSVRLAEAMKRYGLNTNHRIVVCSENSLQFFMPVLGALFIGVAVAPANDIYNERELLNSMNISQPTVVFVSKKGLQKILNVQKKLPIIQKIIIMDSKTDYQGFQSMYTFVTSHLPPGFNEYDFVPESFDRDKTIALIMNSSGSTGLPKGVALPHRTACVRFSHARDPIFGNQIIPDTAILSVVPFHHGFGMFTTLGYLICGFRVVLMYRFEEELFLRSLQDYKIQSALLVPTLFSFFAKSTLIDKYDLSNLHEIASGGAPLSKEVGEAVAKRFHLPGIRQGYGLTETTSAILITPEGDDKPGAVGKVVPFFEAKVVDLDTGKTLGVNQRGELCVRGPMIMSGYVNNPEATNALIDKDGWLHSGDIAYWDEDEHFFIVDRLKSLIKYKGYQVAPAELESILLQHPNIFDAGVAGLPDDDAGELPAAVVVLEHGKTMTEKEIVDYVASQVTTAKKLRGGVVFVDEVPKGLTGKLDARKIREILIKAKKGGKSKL
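Purified P. pyralis luciferase, 10 nM final, with Km-level 10 uM D-luciferin and 10 uM ATP in 50 mM Tris acetate pH 7.5, 10 mM Mg acetate, 0.01% Tween-20, 0.05% BSA; 6-point qHTS titration about 60 µM downward; luminescence read.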
* marks the source's active call; other numbers are inactive results; ? = inconclusive; / = no result shown; ! = not confirmed by another sample; [ ] = remark or other dose. Sampled rows, rich in hits. Any-hit rate of the full collection: about 7.3%. Calls follow the shape of the dose curve; as a rule, active = well fitted curve in the direction sought with a large enough effect; inconclusive = small, poorly fitted or top-dose-only effect, or another doubt; inactive = no such curve, though single readings can be large; an effect the other way counts as inactive or inconclusive. Potency is read from the fitted curve at half-maximal effect.

SMILES	ELG1 genotox	KinaseGlo FLuc	NPC1 promoter act	Rab9 promoter act	SMN2 splice enh	FLuc counter
COc1ccc(C2C(=O)c3ccccc3C2=O)cc1	?	?	?	?	3.98µM*!	5.36µM*
Cc1cc(Cl)ccc1OCC(=O)Nc1nc(N)nc(N)n1	/	-1.6%[7.66 µM]	/	/	-6.5%[9.22 µM]	/
Cc1ccc(CNc2ccc(N3CCOCC3)cc2)cc1	?	/	3.98µM*	2.82µM*	/	8.49µM*
CCOC(=O)c1sc(NC(=O)c2cccs2)nc1C	?	?	?	?	?	2.39µM*
Cc1nnc(SCC(=O)Nc2cccc(S(=O)(=O)N3CCCCC3)c2)s1	-0.9%	/	-7.4%	-3.4%	/	/
CC(=O)Nc1ccc(NC(=O)c2cc(-c3ccc4c(c3)OCCO4)on2)cc1	/	/	/	/	/	0.338µM*
COc1ccc2c(c1)CCC1C2=NN(/C(C)=C\C(C)=O)C1c1ccc(F)cc1 (configuration not stated)	?	-15.0%	?	?	14.8%	13.5µM*
Cc1cc(/C=C(\C#N)C(=O)O)c(C)n1C1CC1	0.2%	-0.5%	-1.0%	2.2%	-11.6%	?
Cc1noc(-c2ccc(-c3noc(-c4cccc(Cl)c4)n3)cc2)n1	/	/	/	/	/	-1.9%
COc1ccc(Cc2nc(-c3ccc(-n4cccc4)cc3)no2)cc1OC	13µM*	10.2%	-2.8%	-19.4%	-101.8%	3.5%
COc1cccc(C(=O)NC(=O)Nc2cc(C)on2)c1	?	-0.7%	?	1.58µM*	11.2µM*	?
O=C(O)c1ccc(NC(=O)c2cn(-c3ccccc3)nc2-c2ccc(Br)cc2)cc1	-0.2%	2.0%	0.2%	-4.9%	6.5%	3.79µM*
CSc1nc2ncc(C#N)cn2n1	-3.4%	1.2%	4.2%	-1.0%	7.6%	-1.3%
CN(Cc1cc(Br)cc(Br)c1N)C1CCCCC1	/	-3.0%	/	/	-12.0%	/
CCCCN(CC)CCNC(=O)c1cc2c(=O)oc3ccc(C)cc3c2s1	/	/	/	/	7.3%	-5.0%
CC(C)(C)c1ccc(C(=O)Nc2ccccc2C(=O)NCCN2CCOCC2)cc1	14.5%	/	29.2%	8.2%	/	5.36µM*
N/C(=N\OC(=O)c1ccc2c(c1)OCO2)c1ccc(Cl)cc1	?	?	2.82µM*	?	?	0.849µM*
O=C(O)c1cccc(NC(=O)c2cn(-c3ccccc3)nc2-c2ccc([N+](=O)[O-])cc2)c1	0.5%	/	-8.3%	0.0%	/	16.9µM*
COc1ccc(OC)c(CCNC(=O)c2cc3c(=O)n(C)c4ccccc4c3n2C)c1	/	/	/	/	-0.3%	2.6%
C/C(=N/NS(=O)(=O)c1ccc(Br)cc1)c1ccc(NC(=O)c2ccc(C)o2)cc1	-0.5%	-1.6%	2.5%	6.9%	13.8%	23.9µM*
CCOC(=O)c1ccccc1NC(=O)CSc1nc(=O)[nH]c2c1CCC2	/	/	/	/	/	-13.6%
Cc1ccc(C(=O)Oc2cccc(-n3cnnn3)c2)cc1	?	2.0%	1.0%	-4.4%	-0.1%	?
COc1ccc(/C=N/NC(=O)c2ccc3c(c2)OCCO3)cc1[N+](=O)[O-]	11.8%	0.3%	7.9%	-1.3%	-5.7%	1.4%
O=C(Nc1ccccc1NC(=O)c1ccco1)c1ccccc1	-2.3%	/	-2.0%	-3.7%	/	0.3%
CCOC(=O)c1cc(OC(=O)c2ccccc2F)n(-c2ccccc2)n1	/	/	/	/	-6.2%	-0.7%
COc1cc2c(cc1OC)C(C(C(=O)N(CCc1ccc(OC)c(OC)c1OC)CCc1ccc(OC)c(OC)c1OC)c1ccccc1)=NCC2 (configuration not stated)	/	2.6%[39.9 µM]	/	/	/	/
COc1ccc(/C=C/c2ccncc2)c2ccccc12	/	2.6%	/	/	3.4%	-5.7%
Cc1nn(Cc2ccc(F)cc2)c(C)c1NC(=O)c1cc2ncc(Br)cn2n1	-6.0%	-1.1%	-0.5%	-11.3%	/	-0.5%
C/C=C(\C)c1nnc(NC(=O)c2ccco2)s1	16.4µM*	-7.4%	?	?	12.6µM*	15.1µM*
CCCCNc1c(-c2cccc(-c3cc(C(C)=O)cs3)c2)nc2cc(C)ccn12	-10.5%	/	13.2%	5.3%	/	6.01µM*

Screens deposited in PubChem BioAssay by National Center for Advancing Translational Sciences (NCATS).
